Test results taken from PubChem BioAssay (Tox21).
Records with an inconclusive call do not appear. A call without a number means that no potency is given here. Calls of active or inactive are those of the source. Calls follow the shape of the dose curve; as a rule, active = well fitted activation curve with a large enough effect in the signal ratio in the repeat runs (not every such curve was filed as active); inconclusive = weak or mixed curves, or effect the other way; inactive = no such curve, though single readings can be large or run the other way; the % refers to the signal ratio. Positions of bridges follow the written chain, without caps; N, C: chain ends. Non-standard residues stand in square brackets, D forms with d. Residues, ends and D or L forms follow the SMILES beside them. *: point of attachment. X2 = CC[C@H](C)CCCCC(=O)*; Dab = NCC[C@H](N)C(=O)O

Target: Peroxisome proliferator-activated receptor gamma (Homo sapiens) (UniProt P37231)
Assay: qHTS assay to identify small molecule agonists of the peroxisome proliferator-activated receptor gamma (PPARg) signaling pathway (AID 743094)
Conditions: HEK293H PPARg-UAS-bla, beta-lactamase FRET ratio, 17 h; series mostly up to 57 µM
Text: U.S. Tox21 Program National Center for Advancing Translational Sciences [NCATS] NIH Chemical Genomics Center [NCGC] U.S. Environmental Protection Agency [EPA] National Institutes of Environmental Health Sciences [NIEHS] National Toxicology Program [NTP] U.S. Food and Drug Administration [FDA] Tox21 Assay Overview: The peroxisome proliferator-activated receptors (PPARs) are lipid-activated transcription factors of the nuclear receptor superfamily with three distinct subtypes namely PPAR alpha, PPAR delta (also called PPAR beta) and PPAR gamma (PPARg). All these subtypes heterodimerize with Retinoid X receptor (RXR) and these heterodimers regulate transcription of various genes. PPAR-gamma receptor (glitazone receptor) is involved in the regulation of glucose and lipid metabolism. To identify the compounds that activate PPAR-gamma signaling, GeneBLAzer PPAR gamma UAS-bla HEK293H cell line (Invitrogen, Carlsbad, CA, USA) containing a beta-lactamase reporter gene under control of the control of an upstream activator sequence (UAS) stably integrated into HEK293H cells was used to screen Tox21 compound library.
Tox21 Assay Protocol Summary: PPARg-bla cells were dispensed at 3000 cells/6uL/well in 1536-well black wall/clear bottom plates using a Multidrop Combi (Thermo Fisher Scientific, Waltham, MA) dispenser. After the assay plates were incubated at 37C and 5% CO2 for 5 h, 23 nL of compounds dissolved in DMSO, positive controls or DMSO only was transferred to the assay plate by a Pintool station (Kalypsys, San Diego, CA). The assay plates were incubated at 37C for 17 h. After 1 uL of LiveBLAzerTM B/G FRET substrate was added using a Bioraptr Flying Reagent Dispenser (FRD) workstation (Beckman Coulter, Indianapolis, IN, USA), the plates were incubated at room temperature for 1 h, and fluorescence intensity was measured by an Envision plate reader (PerkinElmer, Shelton, CT).

Chain of Peroxisome proliferator-activated receptor gamma (Homo sapiens) (P37231 whole entry, looked up): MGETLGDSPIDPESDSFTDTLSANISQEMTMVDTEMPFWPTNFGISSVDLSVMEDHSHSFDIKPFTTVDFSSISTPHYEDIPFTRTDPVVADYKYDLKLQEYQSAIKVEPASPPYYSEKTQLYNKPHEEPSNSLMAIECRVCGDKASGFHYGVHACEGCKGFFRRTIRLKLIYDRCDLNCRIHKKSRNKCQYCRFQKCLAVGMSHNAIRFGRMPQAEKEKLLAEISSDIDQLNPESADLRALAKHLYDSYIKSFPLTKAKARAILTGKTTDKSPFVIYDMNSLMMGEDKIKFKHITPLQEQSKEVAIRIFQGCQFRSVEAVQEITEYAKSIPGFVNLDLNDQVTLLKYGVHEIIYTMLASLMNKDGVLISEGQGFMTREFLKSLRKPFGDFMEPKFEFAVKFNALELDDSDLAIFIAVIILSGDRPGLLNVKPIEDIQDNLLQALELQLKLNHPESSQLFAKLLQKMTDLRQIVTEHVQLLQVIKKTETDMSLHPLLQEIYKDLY

| Compound | Potency |
| --- | --- |
| CCCCCCCCCCCCCCCC(=O)OC[C@@H](COP(=O)([O-])OCC[N+](C)(C)C)OC(=O)CCCCCCCCCCCCCCC | inactive |
| Nc1nc2[nH]cc(CCc3ccc(C(=O)N[C@@H](CCC(=O)O)C(=O)O)cc3)c2c(=O)[nH]1 | inactive |
| Cn1c(=O)c2c(ncn2CCOC(=O)C(C)(C)Oc2ccc(Cl)cc2)n(C)c1=O | inactive |
| CS(=O)(=O)c1ccc(C2=C(c3ccccc3)C(=O)OC2)cc1 | inactive |
| C[Se]CCC(N)C(=O)O (stereo not given) | inactive |
| CC(=O)Nc1ccc(NC(=S)NC(=O)c2ccc(C(C)(C)C)cc2)cc1 | inactive |
| OCCO[C@@H]1[C@@H](O)[C@H](O)[C@@H](CO)O[C@@H]1O | inactive |
| CCN(CC)CCOc1ccc2nc(N(C)C)sc2c1 | inactive |
| CC(O)CN(C)C (stereo not given) | inactive |
| COc1cc(Br)c(C[N+]2(CCOCCC3CCC4CC3C4(C)C)CCOCC2)cc1OC (stereo not given) | inactive |
| C=CC1=C(C)C2=CC3=NC(=C(CC(=O)[O-])C4=NC(=C(C)C4=C([O-])[O-])C=c4[n-]c(c(C)c4CC)=CC1=N2)C(CCC(=O)[O-])C3C.[Cu+2].[Na+].[Na+].[Na+] (stereo not given) | inactive |
| CCN(CC)CCC(=O)N1c2ccccc2Sc2ccc(Cl)cc21 | inactive |
| Cc1cccc(Nc2ncccc2C(=O)O)c1C | inactive |
| CN[C@H]1CCc2cc(OC)c(OC)c(OC)c2-c2ccc(OC)c(=O)cc21 | inactive |
| O=C(O)c1cc2ccccc2c(Cc2c(O)c(C(=O)O)cc3ccccc23)c1O | inactive |
| CCN(CC)CCOc1ccccc1OC | inactive |
| CCOc1cc(-c2nccc3cc(OC)c(OC)cc23)cc(OCC)c1OCC | inactive |
| CC(=O)Nc1c(I)c(C(=O)N[C@H]2C(O)O[C@H](CO)[C@@H](O)[C@@H]2O)c(I)c(N(C)C(C)=O)c1I (stereo not given in full) | inactive |
| C#C[C@]1(O)CC[C@H]2[C@@H]3CCC4=CC(=O)CC[C@@H]4[C@H]3C(=C)C[C@@]21CC | inactive |
| O=C(Nc1ccc(/C=C/c2ccc(NC(=O)c3cc(S(=O)(=O)O)c4cccnc4c3O)cc2S(=O)(=O)O)c(S(=O)(=O)O)c1)c1cc(S(=O)(=O)O)c2cccnc2c1O | inactive |

| Compound | Potency |
| --- | --- |
| CCN(CC)c1ccc(N=Nc2ccc(S(=O)(=O)N(C)C)cc2)c(S(=O)(=O)NCC[n+]2ccccc2)c1 | inactive |
| O=C(OC1C[C@@H]2CC3C[C@H](C1)N2CC3=O)c1c[nH]c2ccccc12 (stereo not given in full) | inactive |
| CC(C)CN(C[C@@H](O)[C@H](Cc1ccccc1)NC(=O)O[C@@H]1CCOC1)S(=O)(=O)c1ccc(N)cc1 | inactive |
| COc1ccc(C2NC(=S)N3C(c4ccc(OC)c(OC)c4)NC(=S)N23)cc1OC (stereo not given) | inactive |
| CC(C)CCC[C@@H](C)[C@H]1CC(=O)C2=C3CC[C@H]4C[C@@H](O)CC[C@]4(C)[C@H]3CC[C@@]21C | inactive |
| CC[C@H](C)CCCCC(=O)N[C@@H](CCN)C(=O)N[C@H](C(=O)N[C@@H](CCN)C(=O)N[C@H]1CCNC(=O)[C@H]([C@@H](C)O)NC(=O)[C@H](CCN)NC(=O)[C@H](CCN)NC(=O)[C@H](CC(C)C)NC(=O)[C@@H](CC(C)C)NC(=O)[C@H](CCN)NC1=O)[C@@H](C)O (X2-[Dab]T[Dab][Dab][Dab][dL]L[Dab][Dab]T; lactam 4-C) | inactive |
| CO/N=C(\C(=O)N[C@@H]1C(=O)N2C(C(=O)O)=CCS[C@H]12)c1csc(N)n1 | inactive |
| CCOC(=O)C1=C[C@@H](OC(CC)CC)[C@H](NC(C)=O)[C@@H](N)C1 | inactive |
| COC1=C(C(=O)O)N2C(=O)[C@@H](NC(=O)[C@H](N)C3=CCC=CC3)[C@H]2SC1 | inactive |
| FC(F)(F)C(F)(F)C(F)(F)C(F)(F)C(F)(F)C(F)(F)F | inactive |
| C[C@]12C=CC(=O)N[C@@H]1CC[C@@H]1[C@@H]2CC[C@]2(C)[C@@H](C(=O)Nc3cc(C(F)(F)F)ccc3C(F)(F)F)CC[C@@H]12 | inactive |
| CC(=O)OCC(=O)[C@@]1(O)[C@H](C)C[C@H]2[C@@H]3C[C@H](F)C4=CC(=O)C=C[C@]4(C)[C@H]3[C@@H](O)C[C@@]21C | inactive |
| CC(C)CCCC(C)NC(C)C (stereo not given) | inactive |
| O=P(O)(O)C(Sc1ccc(Cl)cc1)P(=O)(O)O | inactive |
| Cc1nnc(C(C)C)n1C1C[C@H]2CC[C@@H](C1)N2CC[C@H](NC(=O)C1CCC(F)(F)CC1)c1ccccc1 (stereo not given in full) | inactive |
| CCSc1ccc2c(c1)N(CCCN1CCN(C)CC1)c1ccccc1S2 | inactive |
| COc1cc(NCCCC(C)N)c2ncccc2c1 (stereo not given) | inactive |
| CC(=O)N[C@@H](C=O)[C@@H](O)[C@H](O)[C@H](O)CO | inactive |
| O=C(NCCNCC(O)COc1ccc(O)cc1)N1CCOCC1 (stereo not given) | inactive |
| O=C(O)c1cc(O)c2c(c1)[O][Bi][O]2 | inactive |
